Rows were chosen to be rich in hits. Some 11% of all compounds tested hit in one or more screens of this group.
IMPase cell inh – cell-permeable inhibitors of inositol monophosphatase (IMPase); P97697; CHO-M1 cells, IP1 accumulation, HTRF TR-FRET ratio; inhibition (IP1 accumulation), % at 46.1 µM; 120,000 tested, under 10 active; AID 901; active means well fitted curve in the direction sought with a large enough effect in the signal ratio, not every such curve was filed as active; inconclusive means small, poorly fitted or top-dose-only effect, or a change in a side signal; inactive means no such curve, though single readings can be large or run the other way; the % refers to the signal ratio;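 further: cells stimulated with carbachol in lithium chloride buffer; plate controls were DMSO basal wells for no effect and reference inhibitor wells for full effect; higher means more IMPase inhibition seen as more IP1 and lower FRET ratio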
Target sequence (P97697 whole entry, looked up): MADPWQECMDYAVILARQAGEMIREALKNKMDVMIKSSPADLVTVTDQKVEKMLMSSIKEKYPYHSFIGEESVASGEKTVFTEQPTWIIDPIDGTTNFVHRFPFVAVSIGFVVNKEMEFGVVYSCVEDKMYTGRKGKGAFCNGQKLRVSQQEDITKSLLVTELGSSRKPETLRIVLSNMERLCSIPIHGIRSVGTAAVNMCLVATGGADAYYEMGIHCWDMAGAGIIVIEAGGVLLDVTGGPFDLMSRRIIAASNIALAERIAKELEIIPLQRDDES
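Cellular IMPase inhibition is scored as a rise in cytosolic IP1, detected by competitive TR-FRET between d2-labelled IP1 and a europium anti-IP1 antibody. M1-expressing CHO cells were stimulated with carbachol for 30 min at 37C, with lithium (50 mM LiCl) present in the buffer.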
IMPase Li cell – membrane-permeable IMPase blocker, potentiated with lithium; CHO-M1 cells, IP1 TR-FRET (IP-One), carbachol + lithium; Potency, µM (highest dose often 59.4 µM), without a hit: at the top dose activity, negative = IMPase inhibition, usual class: inhibitors; actives 0.35% (n = 210,000); AID 1457;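 further: IP1 builds up when IMPase is blocked and the TR-FRET signal falls; potency means the concentration at half of the fitted maximal effect; plate controls were basal vehicle for no effect and high inhibitor control for full effect; nearly all actives have a fitted effect of over 50% in size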
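Readout is a homogeneous TR-FRET IP1 immunoassay (Ex 320, Em 665 and 620), where raised cytosolic IP1 lowers signal. Cells were CHO-M1 treated 30 min at 37C with test compounds plus a little lithium; AC50 values came from Hill-equation fitting.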
PNC inhibitor – perinucleolar compartment assembly inhibition; PC3M PTB-GFP, PNC prevalence imaging, 16 h; hits give low values; activity change (PNC), negative = inhibition, % at 10 µM; actives 3.1% (n = 140,000);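 active means readout at or below -70, meaning at least 70% loss of cells showing the perinucleolar compartment, a nuclear body marking cancer cells; inconclusive means readout between -30 and a set limit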;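 further: plate controls were DMSO wells for no effect and camptothecin positive control wells for full effect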
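PC3M cells stably expressing PTB-GFP, 750–1000 cells/well, treated 16 h at 37 °C with compound (23 nl of library stock), in duplicate. After paraformaldehyde fixation and Hoechst stain, imaged at 20x; PNC prevalence scored by image analysis.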
NPSR antagonist – antagonists of human neuropeptide S receptor cAMP signaling | AID 1461 | actives 1% (n = 220,000) | CHO-NPSR cells, cAMP TR-FRET, antagonist mode | Q6W5P4 | Potency, µM (highest dose often 38.3 µM), without a hit: top-dose activity change, negative = inhibition, hits mostly inhibitors; further: potency means the concentration at half of the fitted maximal effect; nearly all actives have a fitted effect of over 50% in size
ALDH1A1 inh – ALDH1A1 (human) enzyme inhibition. Potency, µM (highest dose often 75.3 µM), without a hit: top-dose activity, negative = inhibition, hits mostly inhibitors. AID 1030. actives 7.3% (n = 220,000). P00352. Purified ALDH1A1, NADH fluorescence, propionaldehyde substrate; active means well fitted inhibition curve with a large enough effect, not every such curve was filed as active; inconclusive means small, poorly fitted or top-dose-only effect, or another doubt; inactive means no such curve, though single readings can be large or run the other way;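 further: potency means the concentration at half of the fitted maximal effect; plate controls were no enzyme wells and a reference inhibitor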
Target sequence (P00352 whole entry, looked up): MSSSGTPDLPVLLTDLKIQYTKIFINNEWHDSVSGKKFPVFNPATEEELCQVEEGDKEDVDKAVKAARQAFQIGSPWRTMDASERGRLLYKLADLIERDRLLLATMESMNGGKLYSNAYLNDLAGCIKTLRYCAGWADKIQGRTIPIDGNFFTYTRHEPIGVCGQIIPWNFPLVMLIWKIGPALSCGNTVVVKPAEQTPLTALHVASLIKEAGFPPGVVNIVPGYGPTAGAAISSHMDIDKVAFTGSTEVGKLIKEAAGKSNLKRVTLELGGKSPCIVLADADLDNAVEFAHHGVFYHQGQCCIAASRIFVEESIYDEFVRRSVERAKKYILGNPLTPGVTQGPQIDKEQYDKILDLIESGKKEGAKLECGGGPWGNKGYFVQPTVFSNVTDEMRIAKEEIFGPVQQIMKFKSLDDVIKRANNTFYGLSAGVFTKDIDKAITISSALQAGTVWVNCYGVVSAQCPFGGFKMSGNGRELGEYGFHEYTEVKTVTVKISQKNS
HPGD block – inhibitors of human 15-hydroxyprostaglandin dehydrogenase (HPGD); P15428; purified HPGD, NADH fluorescence kinetic, PGE2 substrate; Potency, µM, inactives show at the top dose activity change, negative = inhibition, actives largely listed as inhibitors; actives 4.3% (n = 150,000); AID 894; active means well fitted inhibition curve with a large enough effect, not every such curve was filed as active; inconclusive means small, poorly fitted or top-dose-only effect, or another doubt; inactive means no such curve, though single readings can be large or run the other way; further: potency means the concentration at half of the fitted maximal effect
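NADH formation kinetics: reaction with 30 uM PGE2 and 1 mM NAD+ (final), 20 nM enzyme, Tris-HCl pH 8 with Tween 20, after 15 min compound preincubation at room temperature. Fluorescence change, last versus first of five reads.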
* hit, by the source's call; ? = inconclusive; nt = no result given; ! = not confirmed by another sample; [ ] = another dose, or the depositor's remark. Unless noted, the call rests on the fitted dose curve; in most records, active means well fitted curve in the direction sought with a large enough effect; inconclusive means small, poorly fitted or top-dose-only effect, or another doubt; inactive means no such curve, though single readings can be large; an effect the other way counts as inactive or inconclusive. Unless noted, on the % scale 0 is the no-effect control and ±100 the full control effect.

SMILES	IMPase cell inh	IMPase Li cell	PNC inhibitor	NPSR antagonist	ALDH1A1 inh	HPGD block
C=CCc1cc(/C=C2/NC(=O)N(CC)C2=O)cc(OCC)c1OCc1ccc(C(=O)O)cc1	nt	11.8%	-2.0	-14.2%	3.16µM*	-13.0%
CCOC(=O)c1c(/N=C/N(C)C)sc(/C=N/Nc2ccccc2)c1-c1ccccc1Cl	1.6	nt	48.7	1.3%[46.1 µM]	12.6µM*	nt
CC(C)OCCCNC(=O)c1ccc(CS(=O)(=O)Cc2ccccc2F)o1	4.1	-0.1%[38.3 µM]	53.8	-0.5%[46.1 µM]	-2.8%	-7.8%
COc1ccc(C(=O)c2ccc(Cl)cc2Cl)cc1	2.9	18.8%[38.3 µM]	-21.3	-16.2%[46.1 µM]	1.7%	-11.0%
C=CCOC(=O)C(=O)/C=C/c1coc2ccccc2c1=O	nt	-10.2%	nt	54.9%	31.6µM*	nt
Cc1ccc(S(=O)(=O)NNc2ccccc2)c(C)c1	nt	6.3%	?	8.2%	7.08µM*	8.91µM*
COc1cccc(C(=O)O/N=C2\CCS(=O)(=O)c3sccc32)c1	nt	-2.1%	nt	5.2%	-0.4%	nt
CCn1c(C)nc2cc(S(=O)(=O)Nc3ccc(C)cc3)ccc21	nt	3.1%	nt	4.2%	-1.3%	nt
COc1ccc(C(=O)NCc2nnc(SCC(=O)c3ccccc3)n2C)cc1	nt	7.0%	nt	5.8%	-0.2%	nt
CCCCCCCCCCCNC(=O)c1ccoc1C	?	3.3%	?	-6.9%[46.1 µM]	?	-18.1%
Nc1nc(SCC(=O)NC2CCCc3ccccc32)n[nH]1 (configuration not stated)	nt	-0.1%	nt	9.0%	13.1%	nt
CCCC(=O)NCc1cc(-c2nn(C)c(=O)c3ccccc23)ccc1C	9.9	1.2%[38.3 µM]	-8.5	-16.4%[46.1 µM]	-8.0%	17.8µM*
Cc1ccc(C(C)C)c(OCc2ccc(C(=O)N/N=C/c3ccc(O)c(O)c3)cc2)c1	nt	-6.7%	-123.8*	-35.6%	-5.1%	?
CC(Sc1nnc(Nc2ccccc2)s1)C(=O)Nc1nc(-c2ccccc2)cs1 (configuration not stated)	nt	1.6%	nt	-16.7%	-1.5%	nt
C=CCn1c(C)cc(C2=NNC(=NCc3ccccc3)SC2)c1C	nt	9.0%	nt	-52.3%	?	nt
O=C(CC1NC2CCCCC2NC1=O)Nc1cccc(C(F)(F)F)c1 (configuration not stated)	2.8	-15.2%[38.3 µM]	-6.9	-15.2%[46.1 µM]	-3.8%	0.1%
CC1CCCCN1S(=O)(=O)c1ccc(S(=O)(=O)NCCc2ccncc2)cc1 (configuration not stated)	0.1	11.9%	328.9	-11.1%[46.1 µM]	?	0.9%
Cc1cc(-c2n[nH]c(=S)n2/N=C/c2cccc([N+](=O)[O-])c2)n[nH]1	nt	-2.2%	4.9	-13.5%	?	?
O=C(Nc1ccc2nc(-c3ccco3)[nH]c2c1)c1ccco1	3.6	-6.1%[38.3 µM]	28.3	?	?	-25.9%
C=CCOc1ccc(C2NC(=S)NC(c3ccccc3)=C2C(C)=O)cc1OC (configuration not stated)	nt	10.0%	nt	-31.3%	?	nt
COc1ccc(C(=O)OCC(=O)NCC2CCCO2)cc1 (configuration not stated)	nt	5.1%	nt	10.4%	9.8%	nt
O=c1nc2cccc3c2=c(/c1=C(\O)c1ccccc1)c1ccccc1c3=O	nt	9.3%	nt	-49.5%	0.631µM*	nt
CC(C)Cc1cc(C(=O)Nc2ccc(F)cc2F)no1	15.4	21.9%[38.3 µM]	-11.4	-19.1%[46.1 µM]	?	-17.3%
O=C(CN1C(=O)CSc2ccccc21)Nc1ccc2c(c1)OCCO2	-0.8	-5.6%[38.3 µM]	?	-6.8%[46.1 µM]	8.2%	-11.2%
Cc1cccc2cc(C#N)c(NCCNC(=O)COc3ccccc3)nc12	nt	-25.2%	nt	-3.0%	?	nt
SMILES	IMPase cell inh	IMPase Li cell	PNC inhibitor	NPSR antagonist	ALDH1A1 inh	HPGD block
S=C(Nc1cccc(Cl)c1)N(CCCN1CCCC1)Cc1cccn1Cc1ccc(Cl)cc1	nt	21.0%	nt	10µM*	?	nt
CCOC(=O)/C(=N/Nc1ccc(Cl)cc1)Sc1nnnn1-c1ccc(C)cc1	-0.9	0.6%	?	-16.2%[46.1 µM]	1.0%	-11.4%
Cc1coc2c1C(=O)C(=O)c1c-2ccc2c1CCCC2(C)C	nt	12.7%	nt	19.7%	20µM*	15.8µM*
CCOC(=O)NC(O)C(=O)c1ccc(F)cc1 (configuration not stated)	nt	-15.4%	nt	19.3%	22.4µM*	nt
CSc1nnc(-c2cc(Br)ccc2N=Cc2c(C)[nH]n(-c3ccccc3)c2=O)c(=O)[nH]1	nt	10.1%	nt	40.7%	18.9µM*	nt
Cc1[nH]c2ccccc2c1C(=O)CSC(=S)N1CCCCC1	nt	7.3%	1.6	0.0%	?	25.1µM*
S=c1nc(-c2ccccc2Br)[nH][nH]1	3.8	-1.3%	?	4.7%	10µM*	12.6µM*
OC(CCCN1CCCCC1)(c1ccccc1)c1ccccc1	17.2[20.6 µM]	22.3%	42.1	-4.0%	2.2%	-8.2%
Cc1cccc2sc(NC(=O)c3ccc(NS(=O)(=O)c4cccs4)cc3)nc12	nt	-7.0%	-83.7*	-27.3%	?	?
CC(C)CC(=O)Nc1ccc(Nc2ccccc2)cc1	-6.6	56.0%	-100.0*	-16.5%[46.1 µM]	-0.3%	11.2µM*
CCCCNC(=S)NC(=O)c1ccc([N+](=O)[O-])cc1	1.6	1.5%[38.3 µM]	?	-18.4%[46.1 µM]	-14.0%	-9.3%
Cc1c(C(=O)O)oc2ccc(S(=O)(=O)N3CC(C)CC(C)C3)cc12 (configuration not stated)	-2.0	12.5%	-11.3	-4.9%[46.1 µM]	-4.2%	?
O=C(CCl)N1c2ccccc2OCC1c1ccccc1 (configuration not stated)	-6.2	24.1%	?	?	0.3%	31.6µM*
CN1CCN(C(=O)c2cc(COc3c(F)cccc3F)on2)CC1c1ccccc1 (configuration not stated)	nt	28.2%	nt	?	?	nt
CC(C)(C)C(=O)Nc1ccccc1C(=O)Nc1ccccn1	-5.6	3.0%	-100.0*	13.1%[46.1 µM]	-11.7%	-11.3%
CCCCN(Cc1cc2ccccc2[nH]c1=O)C(=O)c1ccccn1	-0.3	-6.3%[38.3 µM]	-23.3	-18.0%[46.1 µM]	-12.2%	-22.2%
O=C(CSc1ncn(-c2ccccc2)n1)c1cccs1	6.6	17.2%[38.3 µM]	-15.9	-7.4%[46.1 µM]	?	8.91µM*
CCCCCCCC#Cc1ccccc1/C=N/S(=O)c1ccc(C)cc1 (configuration not stated)	nt	-4.6%	11.6	17.5%	20µM*!	12.6µM*
CCOc1ccc(NC(=O)COC(=O)Cn2cnnn2)cc1OCC	-5.3	2.6%	?	-4.4%[46.1 µM]	-0.7%	-11.8%
CC1(C)CC(=O)c2sc(NC(=O)C3COc4ccccc4O3)nc2C1 (configuration not stated)	-21.3	2.1%[38.3 µM]	?	-1.7%[46.1 µM]	15.8µM*	-16.9%
COc1ccc(N=N/C(=C\O)C(=O)c2cccs2)cc1	nt	23.6%	nt	?	14.1µM*	nt
